A selection: hits, their analogues and other compounds. The true share with any hit is near 7.4%.
NPC1 promoter act = activates the NPC1 promoter; Huh7 NPC1 promoter luciferase reporter, 24 h; Potency, µM (top dose mostly 9.22 µM), usual class: activators; hit rate 2.4% among 320,000; AID 485313; further: nearly all actives have a fitted effect of over 60% in size
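Compounds in DMSO were transferred onto Huh7 NPC1-luciferase reporter cells pre-incubated 2 h; after 24 h at 37 °C, Amplite reagent was dispensed and luminescence recorded 10 min later.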
SMN2 splice up = increases expression of the SMN2 splice variant. AID 1458. Potency, µM (doses to about 46.1 µM), most hits filed as activators. hit rate 2.8% among 210,000. HEK293 SMN2-luciferase splicing reporter, luminescence, 30-36 h; further: nearly all actives have a fitted effect of over 55% in size
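HEK293 cells carry an SMN2 […]–luciferase reporter in which exon 7 inclusion puts luciferase in frame. Cells were plated 10-12 h before compound addition, then incubated 30-36 h at 37C. ONE-Glo luminescence was read; sodium butyrate at 4.5 mM final served as control.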
FLuc counter = counter-screen for miR-21 project: firefly luciferase inhibitors or activators; purified FLuc, Km substrates, luminescence inhibition; hit rate 6.9% among 360,000; Potency, µM (top dose mostly 57.5 µM), hits mostly inhibitors; P08659; AID 588342; further: nearly all actives have a fitted effect of over 55% in size
Target sequence (P08659 whole entry, looked up): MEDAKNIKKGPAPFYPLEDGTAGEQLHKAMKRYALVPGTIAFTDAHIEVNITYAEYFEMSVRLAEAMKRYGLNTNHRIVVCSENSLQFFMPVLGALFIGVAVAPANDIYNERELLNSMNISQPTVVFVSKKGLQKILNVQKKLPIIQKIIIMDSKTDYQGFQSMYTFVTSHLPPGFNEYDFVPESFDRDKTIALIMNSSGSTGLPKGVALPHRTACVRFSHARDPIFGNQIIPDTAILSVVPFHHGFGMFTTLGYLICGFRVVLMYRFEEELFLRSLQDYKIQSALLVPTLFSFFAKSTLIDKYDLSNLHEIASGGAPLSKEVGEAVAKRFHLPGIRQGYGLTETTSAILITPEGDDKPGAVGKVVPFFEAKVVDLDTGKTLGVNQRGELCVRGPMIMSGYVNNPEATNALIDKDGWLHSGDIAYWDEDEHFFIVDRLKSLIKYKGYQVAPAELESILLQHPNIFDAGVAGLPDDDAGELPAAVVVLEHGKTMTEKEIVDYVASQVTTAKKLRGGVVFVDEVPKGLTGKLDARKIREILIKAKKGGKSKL
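Biochemical qHTS of compounds, final roughly 60 µM downward over six points, against 10 nM purified firefly luciferase using Km concentrations of substrates (10 uM D-luciferin, 10 uM ATP) in Tris acetate pH 7.5 buffer; luminescence output.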
Rab9 promoter act = activates the Rab9 promoter | Huh7 Rab9 promoter-luciferase reporter, luminescence, 24 h | Potency, µM (series often up to 9.22 µM), actives largely listed as activators | hit rate 2.8% among 320,000; further: nearly all actives have a fitted effect of over 60% in size
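Huh7 cells stably carrying a Rab9 promoter-luciferase reporter, 1500 cells per well in OP-MEM I with 10% FBS, treated with compound 24 hours at 37C. Luciferase activity read by luminescence after 10 minutes with Amplite reagent.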
ELG1 genotoxic = inducers of genotoxicity in HEK293T ELG1-luciferase cells. HEK293T ELG1-luciferase reporter, luminescence, 16 h. Potency, µM (doses to about 46 µM), usual class: activators. hit rate 1.3% among 330,000; further: nearly all actives have a fitted effect of over 60% in size
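Genotoxicity was scored as increased ELG1-luciferase reporter signal, measured by ONE-Glo luminescence (30 min, room temperature). Compound or vehicle exposure of the HEK293T reporter cells lasted 16 hr at 37°C.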
A number is an active result; - = inactive; ? = inconclusive; . = not tested or not shown; [ ] = dose if it differs, or a comment. The call rests on the fitted dose curve; in most records, active means well fitted curve in the direction sought with a large enough effect; inconclusive means small, poorly fitted or top-dose-only effect, or another doubt; inactive means no such curve, though single readings can be large; an effect the other way counts as inactive or inconclusive.

SMILES	NPC1 promoter act	SMN2 splice up	FLuc counter	Rab9 promoter act	ELG1 genotoxic
CCc1ccc(OCC(=O)N/N=C(\C)c2ccc3c(c2)OCCO3)cc1	-	-	?	-	-
CN=c1scc(C)n1/N=C/c1ccc(O)cc1O	0.45µM	4.5µM	0.43µM	0.71µM	?
CCN(CC)c1ccc(/C=N/N=C(N)N)c(O)c1	-	-	-	-	-
Oc1ccc(/C=C/c2ccc3cccc(O)c3n2)cc1Br	-	.	17µM	-	18µM
O=C(NC1CCCC1)c1cc2cc(Br)ccc2o1	3.2µM	.	11µM	2.8µM	?
Oc1ccccc1/C=N/NC(=S)NCCc1ccccc1	-	.	27µM	-	-
CC(OC(=O)CNC(=O)c1sc2ccccc2c1Cl)c1ccccc1 (stereo not given)	-	.	?	-	-
Cc1cccc2c(=O)oc(-c3ccccc3Cl)nc12	-	.	?	-	-
CC(C)NC(=O)N1[C@H](c2cccs2)[C@@H](C)C(=O)[C@@H](C)[C@@H]1c1cccs1	.	.	-	.	.
Cc1ccc(/C=c2\sc3nc(-c4ccco4)nn3c2=O)o1	-	-	?	-	-
CCc1ccc(-c2ccc(SCC(=O)Nc3nnc(C)s3)nn2)cc1	2.24µM	12.6µM	0.301µM	1.26µM	?
COc1ccc2cc(-c3cc(C(=O)OCC(=O)Nc4c(C)n(C)n(-c5ccccc5)c4=O)c4ccccc4n3)ccc2c1	?	2µM	0.13µM	?	-
CCOC(=O)N1CCN(Cc2nc3cc(NC(=O)CC(C)C)ccc3n2C(C)C)CC1	.	.	-	.	.
COc1ccc(-c2cc3nc(N)cc(=O)n3[nH]2)cc1	.	-	-	.	.
Cc1c(-c2ccccc2)c(=O)oc2c(CN3CCOCC3)c(O)ccc12	.	.	-	.	.
Nc1cccc2c1C(=O)N(C(=O)/C=C/c1cccc(Br)c1)C2=O	-	.	?	-	-
COC(=O)/C=C1\S/C(=N/N=C/c2ccc(Cl)cc2)NC1=O	-	.	10.7µM	-	-
Oc1ccc2ccccc2c1C=Nc1ccc(N2CCOCC2)cc1	-	-	6µM	-	-
CC(=O)c1ccc(NC(=O)c2ccn(C(=O)OCC(C)C)n2)cc1	4µM	10µM	19µM	?	?
COc1cccc(CN(C)C(=O)c2ccc3c(=O)n4c(nc3c2)CCC4)c1	-	.	-	-	-
CCCNC(=O)C1CN(C(=O)c2nn(Cc3ccccc3)c(=O)c3ccccc23)c2ccccc2O1 (stereo not given)	-	.	-	-	-
Cc1c(C(=O)NCCN(C)C)oc2c1-c1nn(Cc3ccccc3Cl)cc1CC2	.	.	-	.	.
C/C(=N\NC(=O)c1cccs1)c1ccncc1	-	.	.	-	-
CCOc1cccc(C(=O)NC(=S)Nc2ccc(N3CCCC3)cc2)c1	-	-	-	-	-
CC1=NNC(=O)C1CC(=O)N/N=C/C=C/c1ccccc1 (stereo not given)	-	.	-	-	-
SMILES	NPC1 promoter act	SMN2 splice up	FLuc counter	Rab9 promoter act	ELG1 genotoxic
O=C(Cc1ccccc1)Nc1cccc(-c2nnc(-c3ccco3)o2)c1	-	-	-	-	-
CCCc1ccc(OCc2nc(-c3ccc(NC(=O)c4cccs4)cc3)no2)cc1	-	?	13µM	?	?
COc1cccc(CNc2nc3c(-c4ccccc4)nnn3c3ccccc23)c1	.	-	-	.	.
CCc1ccc(OCC(=O)O/N=C(\N)c2ccncc2)cc1	-	.	?	-	?
O=[N+]([O-])c1ccc(NC(=S)N/C(=N/CS(=O)(=O)c2ccccc2)c2ccccc2)cc1	-	-	?	-	?
CC(C)Cc1cc(C(=O)Nc2sc3c(c2C#N)CCC3)no1	-	-	?	-	-
O=C(COC(=O)c1ccc(Cl)nc1)Nc1ccc2c(c1)CCC2	.	.	.	.	-
C=C[C@@]1(C)CC[C@H](O)[C@H]2C(=O)CCC[C@@H]21	.	-	.	.	.
Cc1ccc(NC(=O)C(=O)NCCCN2CCCC2=O)c(C)c1	-	.	?	?	-
CCOc1ccc(NC(=O)c2ccc(OC)cc2)cc1	?	-	?	-[1.84 µM]	-
Cc1cc(C)cc(NC2=C(c3ccccc3)C(=O)c3ccccc32)c1	.	-	-	.	.
Cc1onc(-c2ccccc2)c1C(=O)Nc1nc(-c2ccccc2)cs1	-	?	19µM	?	?
c1ccc2nc(-c3ccc(N4CCOCC4)cc3)ccc2c1	0.25µM	?	0.27µM	0.1µM	?
CC(=O)NC12CC3CC(C1)CC(C(=O)OCC(=O)Nc1ncc(Cl)c(C)c1Cl)(C3)C2	-	-	-	-	-
CC(C)N(C(=O)c1cc2c(Cl)nc3ccccc3c2s1)C1CCCCC1	.	-	-	.	.
COc1cc(/C=N/NC(=S)Nc2cccc(C(=O)O)c2)cc(OC)c1OC	-	?	24µM	-	-
O=C(Nc1nsc(-c2ccccc2)n1)c1cccs1	1.6µM	3.2µM	4.3µM	1.1µM	0.58µM
Cc1c(CCC(=O)N2CCC(C(=O)O)(c3ccccc3)CC2)c(=O)oc2cc3oc4c(c3cc12)CCCC4	-	.	13.5µM	-	-
O=C(N=Nc1c(O)[nH]c2ccccc12)c1ccc(CN2CCOCC2)cc1	-	-	?	-	-
Cc1cc(N2CCCCC2)n2ncc(-c3ccc(Cl)cc3)c2n1	4µM	-	2.4µM	2.8µM	2.1µM
COc1ccc(-n2ncc3c(NCCN4CCOCC4)ncnc32)cc1	-	-	15µM	?	15µM
COc1ccc(NC(=O)c2cccc(C(=O)Nc3ccc(OC)cc3)n2)cc1	-	-	5.36µM	-	-
CN(C)S(=O)(=O)c1cccc(N=C2NN=C(c3ccccc3)CS2)c1	-	-	?	-	-
CCOc1cnc(-c2c(-c3c(F)cccc3Cl)noc2C)o1	-	-	-	-	-
O=C(CNC(=O)c1ccco1)OCc1c(F)cccc1Cl	-	-	15.1µM	-	-
SMILES	NPC1 promoter act	SMN2 splice up	FLuc counter	Rab9 promoter act	ELG1 genotoxic
COc1ccc(C(=S)NC2CCCCC2)cc1	-	.	12µM	?	-
COc1ccc(NC(=O)c2sc3nc(C)c(C(=O)Nc4ccc(C)cc4C)c(-c4ccc(C)o4)c3c2N)cc1	.	-	-	.	.
Clc1cc(Cl)c(OCc2nc(-c3ccccn3)no2)cc1Cl	1.12µM	11.2µM	1.35µM	0.708µM	?
CCOc1ccccc1C(=O)Nc1cccc2cccnc12	-	.	26.9µM	-	-
O=C(N/C(=C/c1ccccc1)C(=O)N1CCCCC1)c1ccccc1	3.5µM	.	7.6µM	2.8µM	18µM
COC(=O)c1ccc(COn2nnc3ccccc32)cc1	1.1µM	13µM	6.7µM	1µM	?
CCOC(=O)C1(Cc2ccccc2Cl)CCN(C(=O)c2cnccn2)CC1	?	.	15.1µM	2.82µM	?
CN(c1ccc(C(=O)NCCc2ccccc2)cc1)S(C)(=O)=O	1.41µM	14.1µM	5.36µM	0.631µM	1.64µM
COc1ccc(C(=O)NC2CC2)cc1OC1CCN(Cc2ccc(F)c(F)c2)CC1	-	.	-	-	-
CC(=O)Nc1cc(-c2nc3ccccc3s2)ccc1C	.	-	6.7µM	.	.
Cc1ccc2nc(N/C(=N/S(=O)(=O)c3ccc(F)cc3F)c3ccccc3)sc2c1	-	.	?	-	-
NC(=O)c1cc([N+](=O)[O-])ccc1NCc1cccc2ccccc12	-	.	-	-	-
CCOc1nc(Nc2ccccc2F)nc(OCC)n1	-	.	-	-	-
COc1cc(C(=O)N/N=C/c2ccc(OC(=O)c3cccc(C)c3)cc2)ccc1O	-	.	?	-	-

Screening results: PubChem BioAssay, National Center for Advancing Translational Sciences (NCATS)
